Our source for the outcome and AC50 values is PubChem BioAssay (EPA / NIEHS).

Each structure is given as a SMILES string. Calls of active or inactive are those of the source. How the source made its calls: active means hit-call score of the fitted dose curve at least 0.9, where 1 is the maximum; inactive means score below 0.9.

Sequence of Heat shock factor protein 1 (Homo sapiens) (Q00613 whole entry, looked up): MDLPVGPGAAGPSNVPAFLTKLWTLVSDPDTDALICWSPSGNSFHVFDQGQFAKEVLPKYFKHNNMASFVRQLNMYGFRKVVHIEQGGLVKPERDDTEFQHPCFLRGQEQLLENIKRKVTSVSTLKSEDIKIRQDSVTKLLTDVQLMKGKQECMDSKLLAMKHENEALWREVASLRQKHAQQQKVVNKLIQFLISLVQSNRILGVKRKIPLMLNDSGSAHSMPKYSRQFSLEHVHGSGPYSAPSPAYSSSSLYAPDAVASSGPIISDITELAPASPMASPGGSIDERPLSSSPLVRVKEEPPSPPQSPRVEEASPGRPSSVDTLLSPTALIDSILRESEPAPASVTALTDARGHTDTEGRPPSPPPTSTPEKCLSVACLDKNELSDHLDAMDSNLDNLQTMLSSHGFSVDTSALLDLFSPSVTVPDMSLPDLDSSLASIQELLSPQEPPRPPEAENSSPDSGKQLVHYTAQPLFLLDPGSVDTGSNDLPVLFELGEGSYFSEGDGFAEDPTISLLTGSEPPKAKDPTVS

The target in this experiment is Heat shock factor protein 1 (Homo sapiens) (UniProt Q00613). Briefly: ATG_HSE_CIS: Attagene CIS-FACTORIAL HepG2 Assay for human Heat Shock Transcription Factor 1 (HSE) (AID 2282953). The conditions noted are these: HepG2 HSE cis-reporter, Attagene RNA transcription; actives raise or lower the signal. How it is done:
ATG_CIS is a cell-based, multiplexed-readout assay that uses HepG2, a human liver cell line, with measurements taken at 24 hours after chemical dosing in a 24-well plate.ATG_HSE_CIS is one of 52 assay component(s) measured or calculated from the ATG_CIS assay. It is designed to make measurements of mRNA induction, a form of inducible reporter, as detected with fluorescence intensity signals by Reverse transcription polymerase chain reaction (RT-PCR) and Capillary electrophoresis technology.Data from the assay component ATG_HSE_CIS was analyzed into 1 assay endpoint. This assay endpoint, ATG_HSE_CIS, was analyzed with bidirectional fitting relative to DMSO as the negative control and baseline of activity. Using a type of inducible reporter, measures of mRNA for gain or loss-of-signal activity can be used to understand the reporter gene at the transcription factor-level as they relate to the gene HSF1. Furthermore, this assay endpoint can be referred to as a primary readout, because this assay has produced multiple assay endpoints where this one serves a reporter gene function. To generalize the intended target to other relatable targets, this assay endpoint is annotated to the dna binding intended target family, where the subfamily is heat shock protein.
Human liver HepG2 cells are transiently transfected with multiple reporter transcription units (MRTUs) in 6-well plates using FuGene 6 reagent (Roche; 3 ml FuGene/1 mg DNA). The MRTU constructs are regulated by a cis-regulating element (promoter). […] A major difference between the CIS and TRANS system is that in CIS activities of endogenous TFs are measured, whereas the TRANS assay evaluates changes in activities of exogenous, chimeric NR-Gal4 proteins. […] At the end of 24 hour incubation, total RNA was isolated using TriZol reagent (Invitrogen). The isolated RNA is then reverse-transcribed using oligo(dT) primer and Mo-MLV reverse transcriptase (Invitrogen) with DNAse I (Ambion) treatment for 30 min. The one-tenth of the produced cDNA was amplified by PCR using Taq DNA polymerase (Invitrogen) and two reporter sequence-specific primers. The PCR products were fluorescently labeled by primer extension with 6-arboxyfluorescein (6-FAM) 5'-labeled reporter sequence-specific primer (2 min at 95 C, 20 s at 68 C and 10 min at 72 C) and these products were digested with 5U of HpaI (New England Biolabs) for 2h at 37 C. The fragments were purified using Qiaquick PCR columns (Qiagen), analyzed on an ABI 3130xL genetic analyzer (Applied Biosystems) with peak positions identified by using a set of X-rhodamine (ROX)-labeled MapMarker1000 molecular weight standards (BioVentures). The raw capillary electrophoresis data was processed using Attagraph software (Attagene).
With `CCc1ccc(O)c(C(C)(C)C)c1`, the outcome was inactive.
Regarding `C[C@@H](Oc1ccc(CNC(=O)c2cccnc2Oc2ccc3c(c2)OCO3)c(F)c1)C(=O)O`, the result was inactive.
Take `O=C(NO)C1(NS(=O)(=O)c2ccc(Oc3ccc(F)cc3)cc2)CCOCC1`: the result was inactive.
On to `CCCOc1ccc(S(=O)(=O)N2CCN(CC)CC2)cc1-c1nc2c(CC)n(Cc3ccccn3)nc2c(=O)[nH]1`, for which the compound was called inactive.
As for `FC(F)(F)COC(OCC(F)(F)F)OCC(F)(F)F`, the result was inactive.
With `O=C(Cl)C(F)(F)C(F)(F)C(F)(F)C(=O)Cl`, the compound was classed as inactive.
Regarding `OC(O)(C(F)C(O)(O)C(F)(F)F)C(F)(F)F`, the outcome was inactive.
On the same count and under the same terms, the entry for `S=P(N1CC1)(N1CC1)N1CC1` is “inactive”.
Consider `FC(F)C(F)(F)COCC1CO1` (stereo not given), for which the outcome was inactive.
Regarding `OC(CCl)CCl`, the result was inactive.
As for `C[C@]12C=CC(=O)C=C1CC[C@H]1[C@@H]3C[C@@H](O)[C@](O)(C(=O)CO)[C@@]3(C)C[C@H](O)[C@@]12F`, the outcome was inactive.
The term AC50 denotes the midpoint of the concentration-response curve, whichever way the signal moves. On to `CCCCCCCCCCCCCCO`, for which the concentration at half-maximal activity (AC50) was 117 µM (active).
Take `CCCCCCCC1CCC(=O)O1` (stereo not given): the compound was classed as inactive.
As for `Cn1cc[nH]c1=S`, the compound was called inactive.
As to `NC(N)=O`, the outcome was inactive.
On to `OCc1c[nH]c2ccccc12`, for which the AC50 is 176 µM (active) [middle of 5 runs].
Consider `OC[C@H]1O[C@@](CO)(O[C@H]2O[C@H](CO)[C@@H](O)[C@H](O)[C@H]2O)[C@@H](O)[C@@H]1O`, for which the result was inactive.
As to `CCOc1ccc2[nH]cc(C(=O)NCc3ccccc3)c(=O)c2n1`, the outcome was inactive.
For `O=C1CN(N=Cc2ccc([N+](=O)[O-])o2)C(=O)N1`, the outcome was inactive.
Take `NC(=O)NN=Cc1ccc([N+](=O)[O-])o1`: the compound was classed as inactive.
Turning to `OC[C@H]1O[C@@H]2O[C@H]3[C@H](O)[C@@H](O)[C@@H](O[C@H]4[C@H](O)[C@@H](O)[C@@H](O[C@H]5[C@H](O)[C@@H](O)[C@@H](O[C@H]6[C@H](O)[C@@H](O)[C@@H](O[C@H]7[C@H](O)[C@@H](O)[C@@H](O[C@H]1[C@H](O)[C@H]2O)O[C@@H]7CO)O[C@@H]6CO)O[C@@H]5CO)O[C@@H]4CO)O[C@@H]3CO`, the compound was called inactive.
Same read-out and setting: the entry for `Cn1c(=O)c2[nH]cnc2n(C)c1=O` is “inactive”; for `FC(F)=C(F)C(F)(F)C(F)(F)C(F)(F)C(F)(F)C(F)(F)C(F)(F)F` it is “inactive”; for `COc1cc2c(c(OC)c1OC)-c1ccc(OC)c(=O)cc1[C@@H](NC(C)=O)CC2` it is “inactive”.
Still for that read-out and setting: for `CNC(C)=O` the value was “inactive”; for `c1ccc2c(c1)-c1cccc3c1c-2cc1ccccc13`, “inactive”.
On the same count and under the same terms, the entry for `NC(=O)N(O)[C@@H]1COc2cc(OCc3ccccc3)ccc21` is “inactive”; for `CCCCC(CC)C(=O)OCCOCCOCCOC(=O)C(CC)CCCC` (stereo not given) it is “inactive”.
For `C[Si](C)(C)C(F)(F)C(F)(F)C(F)(F)F`, the compound was called inactive.
For `COCc1nnc(-c2ccc[n+]([O-])c2)n1-c1c(Cl)c(Cl)cc2[nH]c(=O)c(=O)[nH]c12`, the call was inactive.
As to `Cc1cccc(O)c1C`, the result was inactive.
Consider `C=CCc1cc(S(=O)(=O)c2ccc(O)c(CC=C)c2)ccc1O`, for which the half-maximal activity concentration (AC50) was 54.7 µM (active).
For `OCc1ccccc1`, the outcome was inactive.
In the case of `NC(=O)N1c2ccccc2C=Cc2ccccc21`, the compound was called inactive.
On to `CCOC(N)=O`, for which the result was inactive.
Consider `O=C(O)c1cccc(C(=O)O)c1`, for which the compound was classed as inactive.
Turning to `CC(C)c1nnc2ccc(-c3ocnc3-c3cc(F)ccc3F)cn12`, the compound was called inactive.
As for `OCCOCCOCCO`, the compound was classed as inactive.
With `Cc1ncc([C@@H](CCCCCCc2ccc3c(n2)NCCC3)CC(=O)O)cn1`, the compound was called inactive.
On the same count and under the same terms, for `COS(C)(=O)=O` the value was “inactive”.
